{"source": "PubChem BioAssay (NCI)", "note": "This is part of a sample that, as a whole, favours compounds with a hit. Of some 83,000 tested, about 20% had one in any assay.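 Values shown are percent growth following 48 h exposure of cells in 96-well plates to a single concentration of compound; below 10 was considered active.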 A number with no mark means an inactive call. The source made the active and inactive calls.", "data": [{"system": "MDA-MB-468 breast", "test": "NCI-60 one-dose screen, 48 h (100 = growth as untreated, 0 = no growth, -100 = all killed)", "details": "10 µM unless noted", "values": [{"smiles": "CN1CCN(CCOc2ccc(-c3cnc4c(-c5ccc(F)cc5)cnn4c3)cc2)CC1", "growth": "61.3%"}, {"smiles": "COC(=O)[C@]12CC[C@@H](C)[C@H](C)[C@@H]1C1=CC[C@@H]3[C@@]4(C)C[C@@H](OC(=O)/C=C/c5ccccc5)[C@H](O)[C@@](C)(CO)[C@@H]4[C@H](O)C[C@@]3(C)[C@]1(C)CC2", "growth": "-19.2% (active)"}, {"smiles": "COc1cc2cc(NCc3ccncc3)nc(C)c2cc1OC", "growth": "87.7%"}, {"smiles": "COc1ccc(-c2cnnc3c(-c4cccc(C(F)(F)F)c4)cnn23)cc1", "growth": "77.6%"}, {"smiles": "Cn1c(=O)c2[nH]c(CCCc3nc4c([nH]3)c(=O)n(C)c(=O)n4C)nc2n(C)c1=O", "growth": "103%"}, {"smiles": "COc1ccc(-c2nc(N=Nc3c(O)[nH]c4ccccc34)nc(N3CCOCC3)c2C#N)cc1", "growth": "71%"}, {"smiles": "CCCS(=O)(=O)Nc1cccc(Nc2ncnc3cc(NC(=O)CCl)ccc23)c1Cl", "growth": "-41.8% (active)"}, {"smiles": "Nc1ccccc1NS(=O)(=O)c1ccc(Cl)cc1", "growth": "99.1%"}, {"smiles": "O=C(Cn1cc(CN2CCCCCC2)nn1)Nc1ccc2c(ccn2Cc2ccccc2)c1", "growth": "74.9%"}, {"smiles": "CCCCCCNC(=O)Oc1ccc(/C(=C(\\C)c2ccc(Cl)cc2)c2ccc(OCCN(CC)CC)cc2)cc1", "growth": "52.4%"}, {"smiles": "CCN1CCN(CCNc2nccc(-c3c(-c4cccc(OC)c4)nc4occn34)n2)S1(=O)=O", "growth": "100%"}, {"smiles": "OC[C@@H](O)[C@@H](O)CO", "growth": "102%"}, {"smiles": "COc1cc(NC(=O)c2cncnc2Nc2ccc3c(ccn3Cc3cccc(F)c3)c2)cc(OC)c1", "growth": "42.8%"}, {"smiles": "COC1/C=C/OC2(C)Oc3c(C)c(O)c4c(O)c(c(/C=N/N(c5ccccc5)c5ccccc5)c(O)c4c3C2=O)NC(=O)C(C)=C/C=C/C(C)C(O)C(C)C(O)C(C)C(OC(C)=O)C1C", "note": "(configuration not stated)", "growth": "-44.7% (active)"}, {"smiles": "COc1ccc(C(=O)C/C(=C\\c2ccc(O)c(OC)c2)C(=O)NN)cc1", "growth": "27.6%"}, {"smiles": "C/C(=C\\c1ccc(OCC(=O)O)c(Cl)c1Cl)[N+](=O)[O-]", "growth": "119%"}, {"smiles": "C/C(=C(/c1ccc(O)cc1)c1ccc(OCCN2CCCC2)cc1)c1ccccc1", "growth": "34.7%"}, {"smiles": "CC(=O)Oc1cccc(S(=O)(=O)n2cc(C(=O)C(=O)Nc3ccncc3)c3ccccc32)c1", "growth": "7.5% (active)"}, {"smiles": "CCCCCCC12CCC(=O)N1CCc1cncn12", "note": "(configuration not stated)", "growth": "85%"}, {"smiles": "c1coc2occoc=2o1", "growth": "98.6%"}, {"smiles": "Brc1cnc2ccccc2c1", "growth": "113%"}, {"smiles": "O=S(=O)(NCCNc1nccc(-n2cnc3ccccc32)n1)c1ccc(C(F)(F)F)cc1", "growth": "26.4%"}, {"smiles": "O=C(Nc1ccc2ncnc(Nc3ccc(Oc4cccc(F)c4)c(Cl)c3)c2c1)c1ccc(CNCCO)cc1", "growth": "-46% (active)"}, {"smiles": "O=Nc1c(-c2cccc([N+](=O)[O-])c2)nc2ncccn12", "growth": "17.4%"}, {"smiles": "Nc1nc(-c2cnccn2)nn1-c1nc2ccccc2s1", "growth": "102%"}, {"smiles": "CCC(C)[C@H](NC(C)=O)C(=O)N[C@@H](CCCNC(=N)N)C(=O)N[C@@H](CCCCN)C(=O)N[C@@H](CC1CCC(O)CC1)C(=O)NC(C(=O)N[C@@H](CCSC)C(=O)N[C@@H](CCCNC(=N)N)C(=O)N[C@@]1(C)CCC/C=C\\CCC[C@@](C)(C(=O)NC(C(=O)N[C@@H](CCC(=O)O)C(=O)N[C@@H](CC(C)C)C(=O)N[C@H](C(=O)N[C@@H](CCC(=O)O)C(N)=O)C(C)C)[C@@H](C)O)NC(=O)[C@H](CCC(N)=O)NC(=O)[C@H](CC(C)C)NC(=O)[C@H](CC(C)C)NC1=O)[C@@H](C)O", "note": "(some centres not stated)", "growth": "99.7%"}, {"smiles": "NS(=O)(=O)c1ccc(CCn2c(SCC(=O)N/N=C/c3cc4ccccc4[nH]3)nc3ccccc3c2=O)cc1", "growth": "60.2%"}, {"smiles": "O=C(N/N=C/c1ccc([N+](=O)[O-])s1)c1[nH]c2ccc(Br)cc2c1-c1ccccc1", "growth": "24.8%"}, {"smiles": "C#C[C@]1(O)CC[C@H]2[C@@H]3CC=C4c5sc(N6CCN(C)CC6)nc5CC[C@]4(C)[C@H]3CC[C@@]21C", "growth": "47.6%"}, {"smiles": "COc1nc2ccc(C)cc2cc1-c1nc2c(cnn2-c2ccc(Br)cc2)c(=O)[nH]1", "growth": "29.5%"}, {"smiles": "O=C(Nc1nc2ccc(C(=O)N3CCN(c4ccc(Cl)c(Cl)c4)CC3)cc2s1)c1ccc(NCCc2ccccc2)c([N+](=O)[O-])c1", "growth": "88.6%"}, {"smiles": "COc1ccc(-c2c(-c3cc(OC)c4c(c3)OCO4)noc2N)cc1", "growth": "-2.08% (active)"}]}]}
